# Source: PubChem BioAssay (NCI)
# About 79,000 compounds went through this panel and 15% of them were active in at least one assay; those are over-represented in the sample as a whole. Calls of active or inactive are those of the source. Rule as the data show it: active = growth inhibition above about 70%; inactive = the rest.
# What was measured:
# [1] = NCI Yeast Anticancer Drug Screen. Data for the rad50 strain (AID 155);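 also: 0% = growth of vehicle-only cultures of the same strain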; settings: S. cerevisiae rad50 strain growth inhibition, stronger effect = higher value
# How it was run: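 A DNA repair-deficient yeast mutant serves as the test organism; compound-induced growth inhibition is calculated against vehicle-treated cells.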
# [2] = NCI Yeast Anticancer Drug Screen. Data for the mec2-1 strain (AID 157); settings: S. cerevisiae mec2-1 strain, stronger effect = higher value
# How it was run: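 Compounds were applied to mec2-1 yeast cells. Their growth was then compared with that of vehicle-treated cultures to give growth inhibition.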
# [3] = NCI Yeast Anticancer Drug Screen. Data for the sgs1 mgt1 strain (AID 161);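 also: 0% = growth of cultures given vehicle only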; settings: S. cerevisiae sgs1 mgt1 strain, stronger effect = higher value
# How it was run: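 This yeast growth screen uses a strain with defined DNA-repair lesions; compound-treated growth is compared with vehicle-treated growth.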
# [4] = NCI Yeast Anticancer Drug Screen. Data for the cln2 rad14 strain (AID 165);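 also: 0% = growth equal to vehicle treated cultures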; settings: S. cerevisiae cln2 rad14 strain, stronger effect = higher value
# How it was run: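 Strain: cln2 rad14 yeast, altered in cell cycle control and DNA damage repair. Read-out: growth inhibition vs vehicle.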
# [5] = NCI Yeast Anticancer Drug Screen. Data for the bub3 strain (AID 167); settings: S. cerevisiae bub3 mutant strain, stronger effect = higher value
# How it was run: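 Inhibition values come from growth of compound-treated mutant yeast normalised to vehicle-treated controls.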
# [6] = NCI Yeast Anticancer Drug Screen. Data for the mlh1 rad18 strain (AID 175); settings: S. cerevisiae mlh1 rad18 strain growth inhibition, stronger effect = higher value
# How it was run: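 A repair-deficient yeast strain is exposed to test compound, and growth is scored relative to vehicle-treated controls.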
# [7] = at 5.0 µM (retest, dose inferred, filed as 0.5)
# [8] = at 50.0 µM (retest, dose inferred, filed as 5.0)
SMILES,"growth inhibition [1, 7]","growth inhibition [1, 8]",growth inhibition ([1]; at 50.0 µM),"growth inhibition [2, 7]","growth inhibition [2, 8]",growth inhibition ([2]; at 50.0 µM),"growth inhibition [3, 7]","growth inhibition [3, 8]",growth inhibition ([3]; at 50.0 µM),"growth inhibition [4, 7]","growth inhibition [4, 8]",growth inhibition ([4]; at 50.0 µM),"growth inhibition [5, 7]","growth inhibition [5, 8]",growth inhibition ([5]; at 50.0 µM),"growth inhibition [6, 7]","growth inhibition [6, 8]",growth inhibition ([6]; at 50.0 µM)
O=C1OC(CCCl)(c2ccccc2)CC1CN1CCOCC1 (stereo not given),10% (inactive),81% (active),70% (active),-10% (inactive),90% (active),57.9% (inactive),-2% (inactive),75% (active),59% (inactive),15% (inactive),56% (inactive),41.8% (inactive),30% (inactive),94% (active),71.5% (active),-7% (inactive),91% (active),73.6% (active)
O=C(/C=C\c1ccccc1)N1c2ccccc2CC1c1c[nH]c2ccccc12 (stereo not given),-10% (inactive),11% (inactive),6.35% (inactive),-1% (inactive),17% (inactive),-1.7% (inactive),4% (inactive),19% (inactive),10.3% (inactive),-1% (inactive),1% (inactive),36.9% (inactive),20% (inactive),41% (inactive),-2.1% (inactive),7% (inactive),11% (inactive),12.2% (inactive)
Clc1ccc2[nH]c(-c3ccccc3)c(-c3ccccn3)c2c1,81% (active),94% (active),96.2% (active),80% (active),98% (active),94.5% (active),93% (active),98% (active),97.7% (active),81% (active),97% (active),94% (active),93% (active),97% (active),96.7% (active),96% (active),97% (active),95.4% (active)
OCC(CO)C1c2cccc3ccc4cccc1c4c23,0% (inactive),30% (inactive),64.5% (inactive),-3% (inactive),24% (inactive),17.8% (inactive),-2% (inactive),46% (inactive),85.7% (active),-6% (inactive),37% (inactive),67.3% (inactive),13% (inactive),42% (inactive),53.5% (inactive),-4% (inactive),49% (inactive),81.4% (active)
O=S(O)CCCCCSSc1ccccc1,-1% (inactive),12% (inactive),22.9% (inactive),4% (inactive),40% (inactive),12.1% (inactive),3% (inactive),36% (inactive),30.1% (inactive),-9% (inactive),14% (inactive),50.5% (inactive),11% (inactive),73% (active),74.5% (active),4% (inactive),31% (inactive),48.9% (inactive)
COC(=O)c1ccccc1C#Cc1ccccc1C(=O)OC,-1% (inactive),-1% (inactive),66.8% (inactive),-2% (inactive),2% (inactive),54.3% (inactive),-2% (inactive),1% (inactive),89% (active),-2% (inactive),-7% (inactive),12.9% (inactive),3% (inactive),4% (inactive),83.5% (active),-3% (inactive),-5% (inactive),50% (inactive)
CCCCCCn1c(SCC)c2ccccc2c1-c1nc(F)nc(F)n1,-14% (inactive),5% (inactive),89.1% (active),-40% (inactive),-10% (inactive),92.8% (active),-15% (inactive),10% (inactive),90.2% (active),14% (inactive),52% (inactive),88.7% (active),24% (inactive),36% (inactive),88.5% (active),10% (inactive),34% (inactive),87.9% (active)
O=C(N/N=C/c1ccccc1)c1ccc([N+](=O)[O-])cc1,16% (inactive),15% (inactive),8.6% (inactive),-3% (inactive),6% (inactive),7.3% (inactive),22% (inactive),12% (inactive),1.15% (inactive),12% (inactive),19% (inactive),-1.35% (inactive),17% (inactive),24% (inactive),14.9% (inactive),15% (inactive),18% (inactive),1.05% (inactive)
C/C(=C\c1ccccc1)c1ccncc1,-17% (inactive),48% (inactive),64.7% (inactive),14% (inactive),12% (inactive),44.2% (inactive),-8% (inactive),51% (inactive),65.6% (inactive),-8% (inactive),21% (inactive),35.9% (inactive),-9% (inactive),48% (inactive),45.8% (inactive),-11% (inactive),24% (inactive),54.9% (inactive)
CCOC(=O)/C=C/c1ccc([N+](=O)[O-])o1,18% (inactive),91% (active),73.2% (active),3% (inactive),72% (active),31.4% (inactive),21% (inactive),93% (active),91.5% (active),4% (inactive),58% (inactive),34.5% (inactive),11% (inactive),82% (active),27.1% (inactive),28% (inactive),93% (active),85.5% (active)
COC(=O)[C@@]12OC[C@]34[C@H]([C@@H](O)[C@@H]1O)[C@@]1(C)[C@H](O)C(=O)C=C(C)[C@@H]1C[C@H]3OC(=O)C(OC(C)=O)[C@@H]24 (stereo not given in full),36% (inactive),98% (active),91% (active),35% (inactive),98% (active),89.3% (active),30% (inactive),98% (active),87.8% (active),43% (inactive),99% (active),90.5% (active),19% (inactive),98% (active),90.5% (active),34% (inactive),99% (active),90.8% (active)
O=C1c2cc3c(cc2CC1Br)CCC3 (stereo not given),99% (active),99% (active),79.5% (active),99% (active),100% (active),87% (active),99% (active),99% (active),88.3% (active),98% (active),99% (active),90.2% (active),99% (active),99% (active),89.5% (active),99% (active),99% (active),92.4% (active)
O=C(CC1(O)C(=O)Nc2c(Cl)cc(Cl)cc21)c1ccc(Br)cc1 (stereo not given),3% (inactive),3% (inactive),93.1% (active),-9% (inactive),-9% (inactive),92% (active),-23% (inactive),-23% (inactive),92% (active),-8% (inactive),-8% (inactive),91.8% (active),7% (inactive),7% (inactive),94.3% (active),-1% (inactive),-1% (inactive),92.7% (active)
CC1CC(C)CC(NC2=NCCO2)C1 (stereo not given),13% (inactive),-5% (inactive),-4.1% (inactive),6% (inactive),-5% (inactive),22.2% (inactive),12% (inactive),13% (inactive),21.6% (inactive),11% (inactive),7% (inactive),27.6% (inactive),27% (inactive),15% (inactive),7.8% (inactive),8% (inactive),-12% (inactive),21.1% (inactive)
CC(/C=C/c1cccs1)=N\C(=S)NC(N)=S,-1% (inactive),0% (inactive),3.7% (inactive),10% (inactive),32% (inactive),28.4% (inactive),1% (inactive),12% (inactive),26.7% (inactive),-1% (inactive),-4% (inactive),2.05% (inactive),1% (inactive),52% (inactive),77.8% (active),-5% (inactive),12% (inactive),25.9% (inactive)
O=C1C(c2ccccc2)=S=C2C=CC=CN12,2% (inactive),67% (inactive),85.2% (active),-1% (inactive),41% (inactive),41.1% (inactive),2% (inactive),79% (active),16.8% (inactive),-1% (inactive),17% (inactive),-0.75% (inactive),-4% (inactive),72% (active),41.5% (inactive),19% (inactive),95% (active),79.3% (active)
CN(C)CCC(=O)C(=Cc1cc(Cl)cc(Cl)c1)C(=O)CCN(C)C,2% (inactive),98% (active),96.3% (active),-19% (inactive),99% (active),99% (active),12% (inactive),99% (active),85.2% (active),0% (inactive),98% (active),40.6% (inactive),-8% (inactive),98% (active),97.8% (active),-4% (inactive),97% (active),97.5% (active)
O=[N+]([O-])c1cc(CN(CCO)CCO)c(O)c2ncccc12,99% (active),99% (active),99.1% (active),98% (active),100% (active),94% (active),96% (active),100% (active),99% (active),97% (active),99% (active),91.3% (active),95% (active),99% (active),95.7% (active),96% (active),99% (active),97.2% (active)
COC(=O)[C@H]1O[C@H]1c1ccncc1,0% (inactive),-5% (inactive),18.2% (inactive),3% (inactive),-2% (inactive),1.65% (inactive),5% (inactive),-2% (inactive),18.2% (inactive),-1% (inactive),-17% (inactive),53.8% (inactive),3% (inactive),-2% (inactive),6.2% (inactive),0% (inactive),-13% (inactive),8.2% (inactive)
O=C1C=CC(=O)c2c(O)c(N3CCN(CCO)CC3)c(Cl)c(O)c21,37% (inactive),95% (active),84.7% (active),33% (inactive),99% (active),89.8% (active),48% (inactive),99% (active),90.7% (active),26% (inactive),82% (active),86.8% (active),47% (inactive),98% (active),88.5% (active),41% (inactive),98% (active),88.8% (active)
